Reference: PubChem BioAssay (EPA / NIEHS)
The source made the active and inactive calls. The calls were made as follows: active = hit-call score of the fitted dose curve at least 0.9, where 1 is the maximum; inactive = score below 0.9.

Columns and labels:
[1] = read-out: Tissue plasminogen activator (tPA), PLAT (gene 5327); test: BSK_BE3C_tPA: BioMAP Diversity Plus: BE3C Assay for Tissue plasminogen activator (tPA) Biomarker Activity (AID 2283041); details: primary human bronchial epithelial cells; actives raise or lower the signal;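 as to outcome: tPA level quantified by ELISA one day after compound addition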
Summary of the method: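 Primary human bronchial epithelial cells in the BE3C system, exposed to compound for 24 h. tPA was quantified by ELISA; DMSO served as baseline, with gain or loss of signal fitted. Cytotoxicity checked in parallel cultures by SRB total-protein staining.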

[2] = read-out: Interleukin-8 (IL8), CXCL8 (gene 3576); test: BSK_CASM3C_IL8: BioMAP Diversity Plus: CASM3C Assay for Interleukin-8 (IL8) Biomarker Activity (AID 2283042); details: primary human coronary artery smooth muscle cells; actives raise or lower the signal;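 also: IL-8 protein level quantified by ELISA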
[3] = read-out: Human Leukocyte Antigen - DR isotype (HLADR), HLA-DRA (gene 3122); test: BSK_CASM3C_HLADR: BioMAP Diversity Plus: CASM3C Assay for Human Leukocyte Antigen - DR isotype (HLADR) Biomarker Activity (AID 2283043); details: primary human coronary artery smooth muscle cells; actives raise or lower the signal;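 also: cell-surface HLA-DR protein level quantified by ELISA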
[4] = read-out: Macrophage colony-stimulating factor (MCSF), CSF1 (gene 1435); test: BSK_CASM3C_MCSF: BioMAP Diversity Plus: CASM3C Assay for Macrophage colony-stimulating factor (MCSF) Biomarker Activity (AID 2283044); details: primary human coronary artery smooth muscle cells; actives raise or lower the signal;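 also: M-CSF protein amount quantified by ELISA after 24 h exposure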
[5] = read-out: Low-density lipoprotein receptor (LDLR), LDLR (gene 3949); test: BSK_CASM3C_LDLR: BioMAP Diversity Plus: CASM3C Assay for Low-density lipoprotein receptor (LDLR) Biomarker Activity (AID 2283045); details: primary human coronary artery smooth muscle cells; actives raise or lower the signal;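 also: LDLR protein level on the cell surface quantified by ELISA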
[6] = read-out: Monocyte Chemoattractant Protein-1 (MCP1), CCL2 (gene 6347); test: BSK_CASM3C_MCP1: BioMAP Diversity Plus: CASM3C Assay for Monocyte Chemoattractant Protein-1 (MCP1) Biomarker Activity (AID 2283046); details: primary human coronary artery smooth muscle cells; actives raise or lower the signal;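 also: MCP-1 level quantified by ELISA 24 h after dosing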
[7] = BSK_CASM3C_Proliferation: Cell Proliferation Assessment in the BioMAP Diversity Plus: CASM3C Assay (AID 2283047); details: primary human coronary artery smooth muscle cells;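 also: sulforhodamine B total protein stain as relative cell number at 560 nm; sub-confluent cells exposed 48 h before staining; fitted both ways against DMSO so gain or loss of cell number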
[8] = read-out: Monokine induced gamma interferon (MIG), CXCL9 (gene 4283); test: BSK_CASM3C_MIG: BioMAP Diversity Plus: CASM3C Assay for Monokine induced gamma interferon (MIG) Biomarker Activity (AID 2283048); details: primary human coronary artery smooth muscle cells; actives raise or lower the signal;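 also: MIG protein level measured by ELISA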
[9] = read-out: serum amyloid A (SAA), SAA1 (gene 6288); test: BSK_CASM3C_SAA: BioMAP Diversity Plus: CASM3C Assay for serum amyloid A (SAA) Biomarker Activity (AID 2283049); details: primary human coronary artery smooth muscle cells; actives raise or lower the signal;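 also: SAA protein level quantified by ELISA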
[10] = BSK_CASM3C_SRB: Viability Assessment in the BioMAP Diversity Plus: CASM3C Assay (AID 2283050); details: primary human coronary artery smooth muscle cells

For `O=C(Oc1ccccc1)c1cccc(C(=O)Oc2ccccc2)c1`, the outcome [1] was “inactive”, the outcome [2] was “inactive” and the outcome [3] was “inactive”. The outcome [4] was “inactive”, the outcome [5] was “inactive” and the outcome [6] was “inactive”. The outcome [7] was “inactive”, the outcome [8] was “inactive” and the outcome [9] was “inactive”. For the same compound, the outcome [10] was “inactive”.
With `CC(C)COC(=O)CCCCC(=O)OCC(C)C` the outcome [1] was “inactive”, the outcome [2] was “inactive” and the outcome [3] was “inactive”. The outcome [4] was “inactive”, the outcome [5] was “inactive” and the outcome [6] was “inactive”. For the same compound, the outcome [7] was “inactive”, the outcome [8] was “inactive” and the outcome [9] was “inactive”. For the same compound, the outcome [10] was “inactive”.
In the case of `O=C1CCCCC1`, the outcome [1] is reported as “inactive”, the outcome [2] is reported as “inactive” and the outcome [3] is reported as “inactive”. For the same compound, the outcome [4] was “inactive”, the outcome [5] was “inactive” and the outcome [6] was “inactive”. The outcome [7] was “inactive”, the outcome [8] was “inactive” and the outcome [9] was “inactive”. For the same compound, the outcome [10] was “inactive”.
For `c1ccc2occc2c1`, the outcome [1] was “inactive”, the outcome [2] was “inactive” and the outcome [3] was “inactive”. The outcome [4] was “inactive”, the outcome [5] was “inactive” and the outcome [6] was “inactive”. For the same compound, the outcome [7] was “inactive”, the outcome [8] was “inactive” and the outcome [9] was “inactive”. The outcome [10] was “inactive”.
In the case of `O=C(NS(=O)(=O)/C=C/c1cccs1)c1ccc(F)cc1Br`, the outcome [1] is reported as “inactive”, the outcome [2] is reported as “inactive” and the outcome [3] is reported as “inactive”. For the same compound, the outcome [4] was “inactive”, the outcome [5] was “inactive” and the outcome [6] was “inactive”. The AC50 [7] was 5.22 µM (active), the outcome [8] was “inactive” and the outcome [9] was “inactive”. For the same compound, the outcome [10] was “inactive”.
With `CS(=O)(=O)c1ccc([C@@H](C[C@H]2CCC(=O)C2)C(=O)Nc2cnccn2)cc1Cl` the outcome [1] was “inactive”, the outcome [2] was “inactive” and the outcome [3] was “inactive”. The outcome [4] was “inactive”, the outcome [5] was “inactive” and the outcome [6] was “inactive”. The outcome [7] was “inactive”, the outcome [8] was “inactive” and the outcome [9] was “inactive”. For the same compound, the outcome [10] was “inactive”.
In the case of `COC(=O)CCCC(=O)OC`, the outcome [1] is reported as “inactive”, the outcome [2] is reported as “inactive” and the outcome [3] is reported as “inactive”. The outcome [4] was “inactive”, the outcome [5] was “inactive” and the outcome [6] was “inactive”. For the same compound, the outcome [7] was “inactive”, the outcome [8] was “inactive” and the outcome [9] was “inactive”. The outcome [10] was “inactive”.
In the case of `CC(=O)S[C@H](C(=O)N[C@H]1Cc2ccccc2[C@H]2CCC[C@@H](C(=O)O)N2C1=O)C(C)C`, the outcome [1] is reported as “inactive”, the outcome [2] is reported as “inactive” and the AC50 [3] is reported as 3.97 µM (active). For the same compound, the outcome [4] was “inactive”, the outcome [5] was “inactive” and the outcome [6] was “inactive”. The outcome [7] was “inactive”, the outcome [8] was “inactive” and the outcome [9] was “inactive”. The outcome [10] was “inactive”.
For `Oc1ccc(O)cc1`, the outcome [1] was “inactive”, the outcome [2] was “inactive” and the AC50 [3] was 9.58 µM (active). The AC50 [4] was 15.1 µM (active), the outcome [5] was “inactive” and the outcome [6] was “inactive”. The AC50 [7] was 25.7 µM (active), the outcome [8] was “inactive” and the outcome [9] was “inactive”. For the same compound, the outcome [10] was “inactive”.
For `O=Cc1ccccc1C=O`, the outcome [1] was “inactive”, the outcome [2] was “inactive” and the outcome [3] was “inactive”. The outcome [4] was “inactive”, the outcome [5] was “inactive” and the outcome [6] was “inactive”. For the same compound, the outcome [7] was “inactive”, the outcome [8] was “inactive” and the outcome [9] was “inactive”. The outcome [10] was “inactive”.
In the case of `Cc1cc(SC2=C(O)C[C@@](CCc3ccc(N)cc3)(C(C)C)OC2=O)c(C(C)(C)C)cc1CO`, the outcome [1] is reported as “inactive”, the outcome [2] is reported as “inactive” and the outcome [3] is reported as “inactive”. The outcome [4] was “inactive”, the outcome [5] was “inactive” and the outcome [6] was “inactive”. The outcome [7] was “inactive”, the outcome [8] was “inactive” and the outcome [9] was “inactive”. The outcome [10] was “inactive”.
For `CN(C)C(=O)NC1(c2ccccc2)CCN(CC[C@@]2(c3ccc(F)c(F)c3)CN(C(=O)c3ccccc3)CCO2)CC1`, the outcome [1] was “inactive”, the outcome [2] was “inactive” and the outcome [3] was “inactive”. For the same compound, the outcome [4] was “inactive”, the outcome [5] was “inactive” and the outcome [6] was “inactive”. The outcome [7] was “inactive”, the outcome [8] was “inactive” and the outcome [9] was “inactive”. For the same compound, the outcome [10] was “inactive”.
For `S=c1[nH]c2ccccc2s1`, the outcome [1] was “inactive”, the outcome [2] was “inactive” and the outcome [3] was “inactive”. The AC50 [4] was 9.81 µM (active), the outcome [5] was “inactive” and the outcome [6] was “inactive”. For the same compound, the outcome [7] was “inactive”, the outcome [8] was “inactive” and the outcome [9] was “inactive”. For the same compound, the outcome [10] was “inactive”.
In the case of `CC(N)=O`, the outcome [1] is reported as “inactive”, the outcome [2] is reported as “inactive” and the outcome [3] is reported as “inactive”. For the same compound, the outcome [4] was “inactive”, the outcome [5] was “inactive” and the outcome [6] was “inactive”. The outcome [7] was “inactive”, the outcome [8] was “inactive” and the outcome [9] was “inactive”. For the same compound, the outcome [10] was “inactive”.
In the case of `C/C=C/C=C/C(=O)O`, the outcome [1] is reported as “inactive”, the outcome [2] is reported as “inactive” and the outcome [3] is reported as “inactive”. The outcome [4] was “inactive”, the outcome [5] was “inactive” and the outcome [6] was “inactive”. The outcome [7] was “inactive”, the outcome [8] was “inactive” and the outcome [9] was “inactive”. For the same compound, the outcome [10] was “inactive”.
For `CCCCc1nc2cccnc2n1Cc1ccc(-c2ccccc2-c2nnn[nH]2)cc1`, the outcome [1] was “inactive”, the outcome [2] was “inactive” and the outcome [3] was “inactive”. The outcome [4] was “inactive”, the outcome [5] was “inactive” and the outcome [6] was “inactive”. The outcome [7] was “inactive”, the outcome [8] was “inactive” and the outcome [9] was “inactive”. The outcome [10] was “inactive”.
With `CCCCCCCCCC[N+](C)(C)[O-]` the outcome [1] was “inactive”, the outcome [2] was “inactive” and the outcome [3] was “inactive”. The outcome [4] was “inactive”, the outcome [5] was “inactive” and the outcome [6] was “inactive”. For the same compound, the outcome [7] was “inactive”, the outcome [8] was “inactive” and the outcome [9] was “inactive”. For the same compound, the outcome [10] was “inactive”.
In the case of `Cc1ccc(-c2cc(C(F)(F)F)nn2-c2ccc(S(N)(=O)=O)cc2)cc1`, the AC50 [1] is reported as 18.6 µM (active), the AC50 [2] is reported as 32.7 µM (active) and the AC50 [3] is reported as 32.4 µM (active). For the same compound, the AC50 [5] was 22.5 µM (active), the AC50 [6] was 31.5 µM (active) and the AC50 [7] was 30.8 µM (active). For the same compound, the AC50 [8] was 31 µM (active), the AC50 [9] was 31.2 µM (active) and the AC50 [10] was 33.9 µM (active).
In the case of `NCCOCCOCCN`, the outcome [1] is reported as “inactive”, the outcome [2] is reported as “inactive” and the outcome [3] is reported as “inactive”. The outcome [4] was “inactive”, the outcome [5] was “inactive” and the outcome [6] was “inactive”. For the same compound, the outcome [7] was “inactive”, the outcome [8] was “inactive” and the outcome [9] was “inactive”. For the same compound, the outcome [10] was “inactive”.
For `O=C(O)c1cccnc1`, the outcome [1] was “inactive”, the outcome [2] was “inactive” and the outcome [3] was “inactive”. The outcome [4] was “inactive”, the outcome [5] was “inactive” and the outcome [6] was “inactive”. The outcome [7] was “inactive”, the outcome [8] was “inactive” and the outcome [9] was “inactive”. The outcome [10] was “inactive”.
In the case of `Cn1cnc2c1c(=O)[nH]c(=O)n2C`, the outcome [1] is reported as “inactive”, the outcome [2] is reported as “inactive” and the outcome [3] is reported as “inactive”. For the same compound, the outcome [4] was “inactive”, the outcome [5] was “inactive” and the outcome [6] was “inactive”. For the same compound, the outcome [7] was “inactive”, the outcome [8] was “inactive” and the outcome [9] was “inactive”. For the same compound, the outcome [10] was “inactive”.
For `O=C1OC(c2ccc(O)cc2)(c2ccc(O)cc2)c2ccccc21`, the outcome [1] was “inactive”, the outcome [3] was “inactive” and the outcome [4] was “inactive”. For the same compound, the outcome [5] was “inactive”, the outcome [6] was “inactive” and the AC50 [7] was 28.2 µM (active). The outcome [8] was “inactive”, the outcome [9] was “inactive” and the outcome [10] was “inactive”.
